Screening results from PubChem BioAssay.
Most compounds without a hit are left out; they make up all but 9% or so of the library.
HP1b chromo inh: HTS for Inhibitors of HP1-beta Chromodomain Interactions with Methylated Histone Tails | hit rate 0.56% among 390,000 | Potency, µM (titrated, usually from 114 µM), without a hit: top-dose activity change, negative = inhibition, actives largely listed as inhibitors | AlphaScreen HP1-beta / biotin-H3K9me3 peptide binding | AID 540317, 2011 | Chromobox protein homolog 1 (Homo sapiens), P83916; also: nearly all actives have a fitted effect of over 70% in size
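AlphaScreen: HP1-beta (50 nM) preformed 30 min with biotin-H3(1-18)K9me3 peptide (50 nM) in PBS pH 7.4, 0.01% Tween-20. Compound added for 30 min at RT, then streptavidin donor/nickel chelate acceptor beads (10 ug/mL) for 30 min.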
BAZ2B inh: qHTS Assay for Inhibitors of BAZ2B | Bromodomain adjacent to zinc finger domain protein 2B (Homo sapiens), Q9UIF8 | AlphaScreen BAZ2B-H3K14Ac peptide displacement | Potency, µM (titrated, usually from 114 µM), for the others: at the top dose activity change, negative = inhibition, hits mostly inhibitors | hit rate 4.4% among 360,000; also: % is scaled to controls: 0 for no effect and ±100 for the full control effect; nearly all actives have a fitted effect of over 60% in size
Target sequence (Q9UIF8 whole entry, looked up, the tested form may be a part): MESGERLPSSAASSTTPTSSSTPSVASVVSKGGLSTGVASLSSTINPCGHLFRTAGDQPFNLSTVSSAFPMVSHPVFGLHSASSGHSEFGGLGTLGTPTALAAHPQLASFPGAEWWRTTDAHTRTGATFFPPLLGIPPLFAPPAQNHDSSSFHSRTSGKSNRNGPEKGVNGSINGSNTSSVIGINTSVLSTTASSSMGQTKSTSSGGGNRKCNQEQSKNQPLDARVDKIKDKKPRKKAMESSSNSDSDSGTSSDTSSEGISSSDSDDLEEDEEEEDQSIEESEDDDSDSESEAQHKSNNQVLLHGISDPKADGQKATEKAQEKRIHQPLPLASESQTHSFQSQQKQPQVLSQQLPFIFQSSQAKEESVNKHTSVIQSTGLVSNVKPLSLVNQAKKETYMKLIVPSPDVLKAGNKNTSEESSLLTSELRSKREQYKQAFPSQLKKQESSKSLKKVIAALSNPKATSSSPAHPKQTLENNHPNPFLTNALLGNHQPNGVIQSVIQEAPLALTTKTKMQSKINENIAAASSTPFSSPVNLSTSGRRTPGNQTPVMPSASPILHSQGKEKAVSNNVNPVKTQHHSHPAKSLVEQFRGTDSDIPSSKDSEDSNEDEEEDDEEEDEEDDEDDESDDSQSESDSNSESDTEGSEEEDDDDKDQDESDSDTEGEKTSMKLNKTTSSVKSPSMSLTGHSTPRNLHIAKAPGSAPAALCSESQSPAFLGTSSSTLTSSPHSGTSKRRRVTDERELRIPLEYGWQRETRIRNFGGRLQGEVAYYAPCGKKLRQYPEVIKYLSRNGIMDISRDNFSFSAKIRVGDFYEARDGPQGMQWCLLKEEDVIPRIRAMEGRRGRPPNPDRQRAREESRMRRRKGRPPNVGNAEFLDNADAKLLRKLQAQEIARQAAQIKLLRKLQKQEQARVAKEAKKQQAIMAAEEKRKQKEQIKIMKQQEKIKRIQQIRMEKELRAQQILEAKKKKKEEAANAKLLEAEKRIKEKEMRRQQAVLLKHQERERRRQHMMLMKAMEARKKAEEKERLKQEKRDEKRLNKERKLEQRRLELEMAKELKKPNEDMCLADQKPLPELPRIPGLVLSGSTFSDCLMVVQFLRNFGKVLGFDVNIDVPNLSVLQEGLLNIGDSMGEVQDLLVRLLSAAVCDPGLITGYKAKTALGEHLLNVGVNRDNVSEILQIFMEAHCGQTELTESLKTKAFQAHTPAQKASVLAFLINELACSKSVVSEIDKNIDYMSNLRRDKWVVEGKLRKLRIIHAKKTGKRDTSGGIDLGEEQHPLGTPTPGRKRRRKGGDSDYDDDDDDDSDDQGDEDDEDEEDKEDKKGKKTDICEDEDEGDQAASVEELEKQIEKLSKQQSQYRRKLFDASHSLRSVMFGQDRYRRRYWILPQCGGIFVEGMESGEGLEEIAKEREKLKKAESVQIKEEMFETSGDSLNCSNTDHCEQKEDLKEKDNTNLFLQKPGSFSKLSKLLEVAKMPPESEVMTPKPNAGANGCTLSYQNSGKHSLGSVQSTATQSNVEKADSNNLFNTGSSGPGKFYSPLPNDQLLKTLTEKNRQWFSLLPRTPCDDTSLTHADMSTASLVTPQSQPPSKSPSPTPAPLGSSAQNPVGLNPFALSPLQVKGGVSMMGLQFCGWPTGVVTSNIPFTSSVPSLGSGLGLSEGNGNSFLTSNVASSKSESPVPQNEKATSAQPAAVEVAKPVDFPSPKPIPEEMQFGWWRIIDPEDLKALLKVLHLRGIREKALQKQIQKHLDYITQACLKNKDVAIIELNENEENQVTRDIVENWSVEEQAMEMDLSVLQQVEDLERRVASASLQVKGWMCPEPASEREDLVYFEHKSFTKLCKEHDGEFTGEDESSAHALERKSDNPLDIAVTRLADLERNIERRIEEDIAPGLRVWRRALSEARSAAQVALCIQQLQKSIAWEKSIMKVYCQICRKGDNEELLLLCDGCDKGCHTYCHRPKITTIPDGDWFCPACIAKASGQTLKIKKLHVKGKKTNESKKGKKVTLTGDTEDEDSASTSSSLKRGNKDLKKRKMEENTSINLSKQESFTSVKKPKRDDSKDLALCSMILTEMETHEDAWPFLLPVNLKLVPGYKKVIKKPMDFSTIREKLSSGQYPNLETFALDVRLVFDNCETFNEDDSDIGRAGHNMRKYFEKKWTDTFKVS
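AlphaScreen luminescence quantifies BAZ2B engagement of H3K14Ac peptide; the protein and biotinylated peptide are both at 50 nM final, buffer PBS pH 7.4 with 0.01% Tween-20, all steps at room temperature.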
JMJD2A Tudor: qHTS Assay for Inhibitors of JMJD2A-Tudor Domain. Lysine-specific demethylase 4A (Homo sapiens), O75164. AlphaScreen JMJD2A-Tudor / H3K4me3 peptide binding. Potency, µM (doses to about 114 µM), for the others: top-dose activity change, negative = inhibition, usual class: inhibitors. hit rate 4.4% among 390,000; also: % is scaled to controls: 0 for no effect and ±100 for the full control effect; nearly all actives have a fitted effect of over 50% in size
PLK1 PBD inh: qHTS for Inhibitors of PLK1-PDB (polo-like kinase 1 - polo-box domain): Primary Screen; Potency, µM, without a hit: max response, negative = inhibition, usual class: inhibitors; AID 720504, 2013; hit rate 2.8% among 360,000; Plk1 PBD binding of FITC phosphopeptide, fluorescence polarization; also: series mostly up to about 57 µM; % is scaled to controls: 0 for no effect and ±100 for the full control effect; nearly all actives have a fitted effect of over 65% in size
G9a block: qHTS Assay for Inhibitors of Histone Lysine Methyltransferase G9a; Histone-lysine N-methyltransferase EHMT2 (Homo sapiens), Q96KQ7; G9a H3K9 monomethylation, AlphaScreen, 2 h; Potency, µM (doses to about 102 µM), for the others: top-dose activity, negative = inhibition, actives largely listed as inhibitors; hit rate 8.8% among 350,000; AID 504332, 2011; also: % is scaled to controls: 0 for no effect and ±100 for the full control effect; nearly all actives have a fitted effect of over 75% in size
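Chemiluminescent proximity detection of H3K9 monomethylation, read after 10 min bead incubation in the dark. Reaction: 20 nM G9a, 500 nM biotin-H3K9 peptide, 20 uM SAM cofactor, 2 h, room temperature, following 15 min enzyme-compound preincubation.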
12-LOX inh: Primary qHTS assay for inhibitors of human arachidonate 12S-lipoxygenase (ALOX12): Round 2. Polyunsaturated fatty acid lipoxygenase ALOX12 (Homo sapiens), P18054. purified 12hLO, xylenol orange hydroperoxide absorbance. Potency, µM (titrated, usually from 108 µM), for the others: at the top dose activity change, negative = inhibition, most hits filed as inhibitors. hit rate 1.1% among 580,000; also: % is scaled to controls: 0 for no effect and ±100 for the full control effect
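Purified human 12hLO (150 nM final) in 25 mM Hepes, 0.01% Triton X-100, pH 7.0 was preincubated 15 min at room temperature with compound. Then 40 uM arachidonic acid was added, 30 min. Hydroperoxide was read by Fe-XO absorbance ratio 573/405 nm.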
* = called active by the depositor; ? = inconclusive; / = no result shown; [ ] = dose if it differs, or a comment. Calls follow the shape of the dose curve; as a rule, active = well fitted curve in the direction sought with a large enough effect; inconclusive = small, poorly fitted or top-dose-only effect, or another doubt; inactive = no such curve, though single readings can be large; an effect the other way counts as inactive or inconclusive. Potency is read from the fitted curve at half-maximal effect.

SMILES	HP1b chromo inh	BAZ2B inh	JMJD2A Tudor	PLK1 PBD inh	G9a block	12-LOX inh
COc1cccc(CNCCOCCO)c1OC	18%	/	-17%	-6%	3%[59 µM]	125%
COc1ccc(S(=O)(=O)NC(C)C(=O)Nc2cccc(C(C)=O)c2)cc1 (configuration not stated)	11%	7%	-15%	?	?	?
C/C(=N\NC(=O)C1CC1c1ccc(C(C)(C)C)cc1)c1ccc(C(C)C)cc1 (configuration not stated)	/	/	/	/	/	8%
COc1ccc(N2CCN(CCCNC(=O)C3(S(=O)(=O)c4ccc(Cl)cc4)CC3)CC2)cc1	?	?	50µM*	-2%	?	/
Oc1ccc(C2CCN(c3ccnc4ccccc34)CC2)cc1O	/	/	/	/	/	3.1µM*
CN(c1ccccc1)S(=O)(=O)c1ccc(C(=O)Nc2nnc(C3=COCCO3)o2)cc1	40%	79µM*	-33%	?	35µM*	-9%
O=C(CN1CCCN(S(=O)(=O)c2ccc(Br)s2)CC1)Nc1ccc(Cl)cc1	13%	4%	-11%	-11%	13%[12.7 µM]	?
Nc1c(C(=O)O)sc2nc(-c3ccccc3)cc(-c3ccc(Cl)cc3)c12	10%	?	?	?	-9%	?
Cc1ccsc1C(=O)OCC(=O)NC(=O)NC(C)C	/	/	/	/	/	3%
CC(=O)Nc1ccc(S(=O)(=O)N2CCC(Oc3ccc(-n4cnnn4)cc3)CC2)cc1	40%	-18%	-8%	1%	46%	4%
COc1ccc(S(=O)(=O)Nc2ccc(NC(C)=O)cc2)cc1	31%	?	-7%	-7%	11%[59 µM]	4%
COc1ccc(CCn2c(-n3nc(C)cc3C)nc3c2c(=O)[nH]c(=O)n3C)cc1	-14%	/	3.2µM*	3µM*	/	0%
CCCc1cc(=O)[nH]c(SCC(=O)c2c(C)[nH]c3ccccc23)n1	27%	-3%	-11%	-2%	20%[59 µM]	-8%
CCN(Cc1ccco1)C(=O)c1cc2cc(Br)ccc2[nH]1	/	/	/	/	/	18µM*
O=C1NC(=O)C(=Cc2ccc(Cl)c(Cl)c2)S1	23%	/	-10%	-18%	/	-37%
CC1=C(C(=O)Nc2ccc(F)cc2F)C(c2ccc3c(c2)OCO3)C2=C(CC(C)(C)CC2=O)N1 (configuration not stated)	/	/	/	/	/	-69%
COc1ccc2c(c1)S/C(=C\C(=O)c1ccncc1)N2C	41%	/	1%	0%	?	45µM*
COc1ccc(NC(=O)c2cccc(C)c2)c2cccnc12	/	/	/	/	/	31%
COCc1nnc(NC(=O)c2cc(OC)c(OC)cc2[N+](=O)[O-])s1	?	8%	-13%[57.1 µM]	30µM*	22%[59 µM]	12%
c1ccc2c(c1)Sc1ccccc1N2CCN1CCCC1	/	/	/	/	-41%[12.7 µM]	/
CN(C)C(=O)CCc1ccc2c3c([nH]c2c1)[C@]1(CCc2ccccc2)[C@@H](C(=O)N2CCCCC2)C[C@H](CC(=O)NCc2cccc(C(F)(F)F)c2)C(=O)N1CC3	35%	/	?	27µM*	/	0%
OC1CCCN(Cc2cccc3ccccc23)C1 (configuration not stated)	29%	3%	7%	1%	-9%[59 µM]	-23%
CC1=CC2=NC(=O)/C(=C/c3coc4ccc(Cl)cc4c3=O)C(=N)N2O1	29%	-15%	-11%	38%	/	202%
O=[N+]([O-])c1cc(-c2ccc(/C=N\n3cnnc3)o2)cc([N+](=O)[O-])c1	?	-38%	?	-15%	45µM*	-63%
O=c1c2c3c(sc2n(CCN2CCCCC2)c(=O)n1Cc1ccco1)CCCCC3	-25%	-30%	?	-12%	50µM*	-24%
SMILES	HP1b chromo inh	BAZ2B inh	JMJD2A Tudor	PLK1 PBD inh	G9a block	12-LOX inh
COc1cc(S(=O)(=O)NCCc2c(C)[nH]c3ccccc23)c(C)cc1C	?	35µM*	28µM*	/	?	0%
Cc1sc(NC(=O)c2ccc(=O)n(C)n2)nc1-c1ccccc1	25%	-30%	-16%	-19%	?	-3%
Cc1cc2cc3c(C)cc(=O)oc3c(C)c2o1	60%	2%	6%	-9%	0%	5%
O=C(Nc1ccc2c(c1)OCCO2)c1cccc(Cl)c1Cl	25%	-18%	-23%	-11%	28%	84%
CCOC(=O)c1oc2ccc(OC)cc2c1NC(=O)CN1CCN(C)CC1	20%	-2%	-1%	-4%	-28%	-16%
CC(C)CCNC(=O)CCn1nc(-c2ccccc2)ccc1=O	26%	4%	5%	7%	0%[0.501 µM]	-7%
CSc1cccc(NC(=O)C2CC(=O)N(Cc3ccccc3)C2)c1 (configuration not stated)	38%	-19%	-14%	0%	45µM*	-6%
O=C(C1CCCCC1)N1C[C@@H]2OCC(=O)N(Cc3ccccn3)[C@@H]2C1	/	/	/	/	/	9%[176 µM]
COc1ccc(/C(O)=C/C(=O)C(=O)NNC(=O)C(O)(c2ccccc2)c2ccccc2)cc1	19%	-37%	79µM*	-7%	-18%	2%
CCCCN(C)CCN1C(=O)C2C(C(=O)Nc3ccc(OC)cc3)C3C=CC2(O3)C1C(=O)NC1CCCCC1 (configuration not stated)	6%	0%	-24%	7%	?	-21%
S=c1nc(C2COc3ccccc3O2)[nH][nH]1 (configuration not stated)	8%	?	1.8µM*	?	3.5µM*	?
O=C(NCc1ccc(F)cc1)C1CCN(S(=O)(=O)N2CCCC2)CC1	18%	-3%	?	12µM*	-34%	-2%
COc1cc(-c2n[nH]c(=S)n2-c2ccccc2C(F)(F)F)cc(OC)c1OC	8%	-16%	?	-20%	3.5µM*	-9%
CCC(CC)C(=O)Nc1ccc(Sc2ccc([N+](=O)[O-])cc2)cc1	6%	-14%	-14%	-6%	-44%	5%
CCOc1ccc(C(C)=O)cc1N1C(=O)C2C3C=CC(O3)C2C1=O (configuration not stated)	28µM*	?	20µM*	27µM*	?	/
CCc1ccc(NC(=S)/N=C(\N)Nc2nc(C)c3cc(CC)ccc3n2)cc1	25%	-17%	-33%	-1%	-4%[59 µM]	35µM*
O=C(Nc1nnc(-c2ccncc2)o1)c1ccc(Br)s1	33%	71µM*	?	-1%	-26%	-10%
COc1ccccc1CCC(=O)N1CCC2(CC1)NC(=O)N(c1ccc(F)cc1)N2	/	/	/	/	/	3.2µM*
O=C1C(=O)N(CCN2CCOCC2)C(c2cccc(F)c2)/C1=C(\O)c1ccc(Br)cc1 (configuration not stated)	/	/	/	/	/	-4%
